# Data taken from PubChem BioAssay.
# The source made the active and inactive calls. Unless noted, no rule for the calls is given here.
# Legend:
# [1] = system: XIP peptide (Xip251-270) binding; assay: small-molecule binders of XIP peptide, primary screen, biochemical, small-molecule microarray, fluorescence 635/667 nm, 0.1 µg/mL protein (AID 1182); conditions: fluorescent protein binding, 635 nm, higher = more signal, called active from +8 up or from −8 down
# XIP peptide (Xip251-270) = assay: small-molecule binders of XIP peptide, primary screen, biochemical, small-molecule microarray, fluorescence 635/667 nm, 0.5 µg/mL protein (AID 1183); conditions: small-molecule microarray binding, fluorescence 635 nm; higher = more signal
# [2] = Plasmodium falciparum growth inhibition, primary screen, strain 3D7, DAPI fluorescence, 100 nL (AID 1184);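 also: parasites grown inside human red blood cells in medium with human serum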; conditions: P. falciparum 3D7 growth, 3 d, higher = more signal
# [3] = target: Homeobox protein Hox-A13 (Mus musculus) (UniProt Q62424); assay: inhibitors of HoxA13-DNA binding, primary screen, biochemical, fluorescence polarization, labeled oligonucleotide (AID 1185); conditions: 15 min, higher = more signal, called active from +8 up or from −8 down
# Chain of Homeobox protein Hox-A13 (Mus musculus) (Q62424 whole entry, looked up): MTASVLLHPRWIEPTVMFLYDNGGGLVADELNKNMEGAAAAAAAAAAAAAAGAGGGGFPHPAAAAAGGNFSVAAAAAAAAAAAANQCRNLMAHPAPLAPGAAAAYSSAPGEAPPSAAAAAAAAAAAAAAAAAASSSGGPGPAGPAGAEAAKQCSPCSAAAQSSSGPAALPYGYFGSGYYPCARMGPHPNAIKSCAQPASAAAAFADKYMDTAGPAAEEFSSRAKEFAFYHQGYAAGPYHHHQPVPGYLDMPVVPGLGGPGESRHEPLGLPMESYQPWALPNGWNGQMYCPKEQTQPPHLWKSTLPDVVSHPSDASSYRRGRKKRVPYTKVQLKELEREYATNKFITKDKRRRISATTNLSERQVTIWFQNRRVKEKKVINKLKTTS
# [4] = inhibitors of hydroxyurea-induced Chk1 phosphorylation, primary screen, imaging, HeLa, phospho-Chk1 antibody, percent positive cells (AID 1186); conditions: hydroxyurea-induced phospho-Chk1 immunofluorescence imaging, higher = more signal
# [5] = inhibitors of hydroxyurea-induced Chk1 phosphorylation, primary screen, imaging, HeLa, phospho-Chk1 nuclear intensity (AID 1187); conditions: hydroxyurea-induced phospho-Chk1 immunofluorescence imaging, higher = more signal
Structure (SMILES),composite z-score [1],composite z-score (XIP peptide (Xip251-270)),z-score [2],z-score [3],z-score [4],z-score [5]
C=CCNC(=O)[C@@H]1[C@H]2C(=O)O[C@H](c3ccccc3)[C@H](c3ccccc3)N2[C@H](c2ccc(O)cc2)[C@@]12C(=O)Nc1ccc(C#CC3=CCCCC3)cc12,1.79 (inactive),0.716,0.155,0.828 (inactive),0.0206 (inactive),-0.275 (inactive)
CC(C)(C)OC(=O)CC[C@@]1(C(=O)N2CCOCC2)N=C(c2ccc(OCCCO)cc2)O[C@@H]1c1ccccc1CN=[N+]=[N-],3.3 (inactive),0.838,-2.12,-4.94 (inactive),0.158 (inactive),0.291 (inactive)
Cc1ccc(S[C@]2(C(=O)NC(C)C)CC(=O)N(Cc3ccccc3)[C@@H]2c2ccc(CO)cc2I)cc1,1.69 (inactive),-0.304,-0.158,-3.33 (inactive),-0.641 (inactive),-0.268 (inactive)
C=C(CCCC)/C(=C/C[C@@H](OC(C)=O)c1ccc(OCCO)cc1)c1cc(C(=O)OC)ccc1OC,0.952 (inactive),0.633,-3.06,-4.07 (inactive),0.526 (inactive),0.765 (inactive)
Cc1ccc(S[C@]2(C(=O)NCc3ccccc3)CC(=O)N(Cc3ccccc3Cl)[C@@H]2c2ccc(CO)cc2)cc1,1.65 (inactive),0.825,-1.2,-2.65 (inactive),0.172 (inactive),0.622 (inactive)
O=C1NC(=O)C2C1C=CC(C(O)C(O)CO)N2Nc1ccccn1 (centres undefined),-0.325 (inactive),0.129,0.488,-0.781 (inactive),-0.163 (inactive),-0.239 (inactive)
O=C(NCCN1CCOCC1)[C@@H]1c2ccccc2C(=O)N(CC23CC4CC(CC(C4)C2)C3)[C@H]1c1ccc(CO)cc1,0.238 (inactive),0.771,-1.32,-5.14 (inactive),0.333 (inactive),0.707 (inactive)
Cc1ccc(S[C@]2(C(=O)NCC(C)C)CC(=O)N(C(C)C)[C@@H]2c2ccc(CO)cc2I)cc1,0.708 (inactive),0.689,-1.12,-2.86 (inactive),-0.187 (inactive),0.023 (inactive)
C[N+](C)(C)CCCC[C@@H]1NC(=O)[C@H]2C[C@@H](C(=O)NCCCCCN)[C@@H](c3ccc(O)cc3)N2C1=O,0.528 (inactive),0.69,0.435,-1.12 (inactive),0.932 (inactive),0.79 (inactive)
COCCOC(=O)N1C(=O)[C@@]2(c3cc(C#CCCO)ccc31)[C@H](c1ccc(O)cc1)N1[C@H](c3ccccc3)[C@H](c3ccccc3)OC(=O)[C@H]1[C@@H]2C(=O)NC[C@H](O)c1ccccc1,0.395 (inactive),0.859,0.0019,-2.51 (inactive),0.0615 (inactive),0.345 (inactive)
Cc1ccc(S(=O)(=O)N2[C@@H](c3ccccc3)C(C(=O)O)=CC[C@H]2c2ccc(F)cc2)cc1,-0.311 (inactive),-0.0114,-0.204,-5.57 (inactive),0.388 (inactive),0.391 (inactive)
CC(C)C[C@@H]1NC(=O)[C@H]2C[C@@H](C(=O)O)[C@@H](c3cccc(OCCO)c3)N2C1=O,0.693 (inactive),0.737,-0.404,-2.46 (inactive),-0.03 (inactive),-0.134 (inactive)
CO[C@H]1O[C@H](CO)[C@@H](OC(=O)Nc2ccccc2)[C@@H]2OC(=O)[C@@H](Cc3ccccc3)C/C=C/C[C@H](Cc3ccccc3)C(=O)O[C@@H]12,0.0585 (inactive),0.455,0.232,-0.539 (inactive),-0.741 (inactive),-0.467 (inactive)
COC(=O)C(CC#Cc1ccc2c(c1)[C@]1(C(=O)N2)[C@H](C(N)=O)[C@H]2C(=O)O[C@H](c3ccccc3)[C@H](c3ccccc3)N2[C@@H]1c1ccccc1OCCO)C(=O)OC,0.898 (inactive),0.817,-2.08,-1.12 (inactive),-0.49 (inactive),-0.137 (inactive)
COCCOC(=O)N1C(=O)[C@@]2(c3cc(C#CC4=CCCCC4)ccc31)[C@H](C(=O)N1CCCCCCC1)[C@H]1C(=O)O[C@H](c3ccccc3)[C@H](c3ccccc3)N1[C@@H]2c1ccccc1OCCO,0.502 (inactive),0.712,-2.04,3.21 (inactive),-0.245 (inactive),-0.178 (inactive)
CCCC=C(CCC)[C@@H](NC(=O)c1ccc(C(=O)OC)cc1)c1ccc(C(=O)OC)cc1,-0.0958 (inactive),-0.345,-0.685,-2.06 (inactive),0.151 (inactive),-0.745 (inactive)
CCOC(=O)C=C1C[C@@H](c2cccc([N+](=O)[O-])c2)O[C@@H](c2cccc([N+](=O)[O-])c2)O1,0.232 (inactive),0.673,-2.18,0.392 (inactive),-0.447 (inactive),-0.443 (inactive)

Structure (SMILES),composite z-score [1],composite z-score (XIP peptide (Xip251-270)),z-score [2],z-score [3],z-score [4],z-score [5]
O=C1C[C@@](C(=O)NCC(F)(F)F)(c2ccc([N+](=O)[O-])cc2)[C@@H](c2ccc(CO)cc2I)N1CC12CC3CC(CC(C3)C1)C2,2.08 (inactive),0.797,-1.23,-2.47 (inactive),-0.353 (inactive),-0.245 (inactive)
C=C(COC)C(=O)CC[C@H](OC(C)=O)c1ccccc1OCCO,-0.245 (inactive),0.337,-2.64,-3.78 (inactive),-0.201 (inactive),-0.218 (inactive)
CCOC(=O)C[C@H]1[C@H](OC(=O)c2cc3ccccc3oc2=O)[C@@H](NC(=O)Cc2ccc(OC)cc2)c2cc(OCCCO)ccc2N1C(=O)Cc1ccc(OC)cc1,-0.0664 (inactive),0.0609,-0.912,-5.1 (inactive),0.212 (inactive),0.199 (inactive)
O=C1O[C@@H](c2ccccc2)[C@@H](c2ccccc2)N2[C@@H](c3ccccc3OCCO)[C@]3(C(=O)Nc4ccc(C#CC5(O)CCCCCC5)cc43)[C@@H](C(=O)N3CCCCCCC3)[C@H]12,5.76 (inactive),0.878,-2.38,4.83 (inactive),0.503 (inactive),0.639 (inactive)
CCCCC(=C=CC[C@H](O)c1ccccc1OCCO)CCO,1.47 (inactive),-0.0255,-0.315,-3.54 (inactive),0.324 (inactive),0.181 (inactive)
O=C1O[C@H](c2ccccc2)[C@H](c2ccccc2)N2[C@H]1[C@@H](C(=O)N1CCCCCCC1)[C@]1(C(=O)Nc3ccc(C#CCCO)cc31)[C@H]2c1ccc(O)cc1,4.41 (inactive),0.976,-0.189,1.85 (inactive),-0.323 (inactive),-0.279 (inactive)
C=C(CCCC)C(=O)CC[C@H](OC(=O)c1ccccc1-c1ccccc1C(=O)O)c1cccc(OCCO)c1,-0.459 (inactive),0.614,-2.65,-6.4 (inactive),1.01 (inactive),0.182 (inactive)
C=CC[C@H](O)c1ccc(O)c2ccccc12,0.0693 (inactive),0.512,-1.36,-2.1 (inactive),0.835 (inactive),1.01 (inactive)
COc1ccc([Si](C)(C)[C@@H]2[C@@H](CC(=O)N(CCO)Cc3ccccc3)O[C@]3(C(=O)N(Cc4cccc(I)c4)c4ccccc43)[C@H]2C)cc1,0.479 (inactive),0.252,-2.86,-1.79 (inactive),0.55 (inactive),0.828 (inactive)
COC(=O)C(CC#Cc1ccc2c(c1)[C@]1(C(=O)N2)[C@H](C(=O)NC[C@H](O)c2ccccc2)[C@H]2C(=O)O[C@H](c3ccccc3)[C@H](c3ccccc3)N2[C@@H]1c1ccc(O)cc1)C(=O)OC,0.321 (inactive),0.418,-1.05,-3.56 (inactive),0.288 (inactive),0.557 (inactive)
C=CCNC(=O)[C@H]1[C@@H]2C(=O)O[C@@H](c3ccccc3)[C@@H](c3ccccc3)N2[C@@H](c2ccc(O)cc2)[C@]12C(=O)Nc1ccc(C#CCC(C(=O)OC)C(=O)OC)cc12,0.835 (inactive),0.764,-0.214,-2.88 (inactive),0.0976 (inactive),0.543 (inactive)
CCOC(=O)C1=C[C@@H](C(C)(C)C)N(S(=O)(=O)c2ccc(C)cc2)[C@H]1c1ccc(OC)cc1,0.58 (inactive),0.582,-1.88,-0.488 (inactive),0.15 (inactive),0.503 (inactive)
CC(C)N1C(=O)[C@@]2(Cc3ccccc31)c1ccccc1C(=O)N(Cc1ccccc1C(F)(F)F)[C@H]2c1ccc(CO)cc1,-0.0547 (inactive),0.471,-0.35,-0.791 (inactive),0.0153 (inactive),-0.0497 (inactive)
C=CCC(OC(C)=O)[C@@H]1[C@@H](N(Cc2ccc(-c3ccccc3)cc2)C(=O)Cc2ccc(OC)cc2)c2cc(OCCCO)ccc2N1C(=O)c1ccc2ccccc2c1 (some centres undefined),-0.965 (inactive),-0.0698,-2.9,-1.72 (inactive),0.443 (inactive),0.209 (inactive)
COC(=O)Cn1c(C(=O)N(C)C)cc2c1C[C@H]1CN(C(=O)c3ccccc3)[C@@](Cc3ccccc3)(C(=O)OC)[C@@H]21,-0.0872 (inactive),0.661,0.645,-4.29 (inactive),-0.12 (inactive),0.286 (inactive)
COC(=O)[C@@]1(Cc2ccc(F)cc2)[C@@H]2C(=CC(=O)[C@H]2CC(=O)C(=O)N2CCCC2)CN1C(=O)c1ccccc1,0.47 (inactive),0.839,-1.72,-4.84 (inactive),0.261 (inactive),0.278 (inactive)
CC(C)[Si](C#Cc1ccccc1)(O[C@H](c1ccccc1)c1cn(Cc2ccccc2)nn1)C(C)C,0.0554 (inactive),0.877,-1.18,-1.11 (inactive),0.0998 (inactive),0.124 (inactive)
